We go through one sequence from publication PMC7862700, “An all-to-all approach to the identification of sequence-specific readers for epigenetic DNA modifications on cytosine”.

What all share (experiment): DAPPL (digital affinity profiling via proximity ligation, sequencing); 10 mM Tris-HCl pH 7.5, 50 mM NaCl, 1 mM DTT, 4% glycerol, room temperature, 30 min; GST-TFs on glutathione beads, 16-mer random dsDNA library, 0.1% formaldehyde crosslink after washing; high values mean tight binding
One assay has as its target T1, FEV (Homo sapiens, UniProt Q99581 1-238).
T1 sequence: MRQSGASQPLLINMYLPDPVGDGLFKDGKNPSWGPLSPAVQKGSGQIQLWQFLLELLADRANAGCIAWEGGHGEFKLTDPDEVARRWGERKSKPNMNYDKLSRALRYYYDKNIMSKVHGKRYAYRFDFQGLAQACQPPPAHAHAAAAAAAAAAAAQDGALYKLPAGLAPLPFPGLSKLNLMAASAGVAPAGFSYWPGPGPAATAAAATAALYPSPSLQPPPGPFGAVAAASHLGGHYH
As to conditions: protein: recombinant; tags: N-terminal GST; dsDNA, one strand shown. In a few lines:
(§1)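 Binding signal is each hexamer's read frequency for a factor divided by its frequency in the tag-only sample. The factors were GST-fused human transcription factors from yeast, captured on glutathione beads, DNA-barcoded and pooled with that sample. Pools were incubated with 200 nmole of a random double-stranded 16-mer DNA library in Tris/NaCl/DTT/glycerol buffer at room temperature for 30 min, then washed, crosslinked with 0.1% formaldehyde, proximity-ligated with BsaI/T4 ligase (1 h, 37 °C), PCR-amplified and sequenced on an Illumina NextSeq500.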

Another assay concerns the target ETV5 (Homo sapiens, UniProt P41161 1-510). As to conditions: protein: recombinant; tags: N-terminal GST; dsDNA, one strand shown. In a few lines: as §1
In a further assay the target is HSF1 (Homo sapiens, UniProt Q00613 1-529). As to conditions: protein: recombinant; tags: N-terminal GST; chain copies: 3; dsDNA, one strand shown. In a few lines: as §1
Chain of HSF1 (Q00613 whole entry): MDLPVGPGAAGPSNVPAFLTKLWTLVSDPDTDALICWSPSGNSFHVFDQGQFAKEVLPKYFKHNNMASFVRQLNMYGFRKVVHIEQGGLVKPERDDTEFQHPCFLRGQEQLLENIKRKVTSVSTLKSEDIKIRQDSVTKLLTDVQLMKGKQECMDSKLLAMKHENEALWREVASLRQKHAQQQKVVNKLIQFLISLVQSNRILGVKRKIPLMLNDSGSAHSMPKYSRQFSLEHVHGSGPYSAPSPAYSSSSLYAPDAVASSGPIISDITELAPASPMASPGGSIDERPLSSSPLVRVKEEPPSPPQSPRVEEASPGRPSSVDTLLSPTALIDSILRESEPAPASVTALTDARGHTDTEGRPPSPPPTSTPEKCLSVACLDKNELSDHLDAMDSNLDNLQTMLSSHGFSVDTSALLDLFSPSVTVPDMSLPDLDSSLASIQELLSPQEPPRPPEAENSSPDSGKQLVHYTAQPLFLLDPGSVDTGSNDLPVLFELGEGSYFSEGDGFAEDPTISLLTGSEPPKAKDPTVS
The target of another assay is T2, SPIC (Homo sapiens, UniProt Q8N5J4 1-248).
T2 sequence: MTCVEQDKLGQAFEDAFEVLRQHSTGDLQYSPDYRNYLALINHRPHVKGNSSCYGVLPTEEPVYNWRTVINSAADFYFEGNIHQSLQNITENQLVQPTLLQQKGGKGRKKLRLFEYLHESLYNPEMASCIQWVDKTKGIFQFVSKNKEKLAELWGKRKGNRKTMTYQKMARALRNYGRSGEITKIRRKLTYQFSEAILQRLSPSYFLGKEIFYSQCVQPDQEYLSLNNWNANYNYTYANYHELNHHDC
Conditions: protein: recombinant; tags: N-terminal GST; dsDNA, one strand shown. In a few lines: as §1

The next assay has as its target ELF4 (Homo sapiens, UniProt Q99607 1-663). As to conditions: protein: recombinant; tags: N-terminal GST; dsDNA, one strand shown. In a few lines:
as §1

Another assay addresses T3, ELK4 (Homo sapiens, UniProt P28324-2 1-405).
T3 sequence: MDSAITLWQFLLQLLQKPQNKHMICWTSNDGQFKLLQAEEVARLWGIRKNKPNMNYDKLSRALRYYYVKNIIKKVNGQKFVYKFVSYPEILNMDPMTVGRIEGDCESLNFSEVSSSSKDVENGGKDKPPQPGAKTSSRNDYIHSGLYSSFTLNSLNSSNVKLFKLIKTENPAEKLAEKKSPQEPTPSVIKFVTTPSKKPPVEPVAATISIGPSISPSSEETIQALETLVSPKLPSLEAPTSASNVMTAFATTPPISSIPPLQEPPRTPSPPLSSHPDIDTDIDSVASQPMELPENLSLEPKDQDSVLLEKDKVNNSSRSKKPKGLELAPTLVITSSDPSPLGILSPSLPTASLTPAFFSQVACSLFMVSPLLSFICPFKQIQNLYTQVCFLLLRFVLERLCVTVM
As to conditions: protein: recombinant; tags: N-terminal GST; dsDNA, one strand shown. In outline: as §1

The next assay deals with T4, ETV2 (Homo sapiens, UniProt O00321 1-342).
T4 sequence: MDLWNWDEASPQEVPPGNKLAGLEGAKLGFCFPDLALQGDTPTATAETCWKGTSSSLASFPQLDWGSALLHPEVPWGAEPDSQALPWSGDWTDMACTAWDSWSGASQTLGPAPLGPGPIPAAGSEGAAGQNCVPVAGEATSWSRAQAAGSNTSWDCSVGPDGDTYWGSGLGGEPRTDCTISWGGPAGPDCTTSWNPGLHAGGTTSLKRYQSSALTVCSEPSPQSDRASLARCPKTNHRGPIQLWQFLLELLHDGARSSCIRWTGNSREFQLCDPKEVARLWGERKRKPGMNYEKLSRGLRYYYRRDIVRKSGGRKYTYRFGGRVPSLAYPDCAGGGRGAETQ
Conditions: protein: recombinant; tags: N-terminal GST; dsDNA, one strand shown. In a few lines:
as §1

Another assay has as its target T5, ELF3 (Homo sapiens, UniProt P78545 1-371).
T5 sequence: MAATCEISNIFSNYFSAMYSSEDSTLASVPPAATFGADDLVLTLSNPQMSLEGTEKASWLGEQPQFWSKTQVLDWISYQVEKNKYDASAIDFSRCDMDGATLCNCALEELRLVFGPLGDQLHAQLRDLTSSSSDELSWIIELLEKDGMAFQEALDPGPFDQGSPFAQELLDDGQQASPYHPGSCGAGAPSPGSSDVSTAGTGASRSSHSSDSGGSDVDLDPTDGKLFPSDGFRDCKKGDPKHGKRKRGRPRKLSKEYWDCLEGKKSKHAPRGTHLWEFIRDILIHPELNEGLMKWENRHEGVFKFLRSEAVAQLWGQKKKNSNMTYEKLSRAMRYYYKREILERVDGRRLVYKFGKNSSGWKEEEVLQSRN
As to conditions: protein: recombinant; tags: N-terminal GST; dsDNA, one strand shown. In a few lines: as §1

Another assay has as its target CRX (Homo sapiens, UniProt O43186 1-299). Conditions: protein: recombinant; tags: N-terminal GST; dsDNA, one strand shown. In a few lines: as §1
Another assay concerns the target ETV1 (Homo sapiens, UniProt P50549 1-477). As to conditions: protein: recombinant; tags: N-terminal GST; dsDNA, one strand shown. In outline: as §1
A further assay deals with T6, ERF (Homo sapiens, UniProt P50548 1-548).
T6 sequence: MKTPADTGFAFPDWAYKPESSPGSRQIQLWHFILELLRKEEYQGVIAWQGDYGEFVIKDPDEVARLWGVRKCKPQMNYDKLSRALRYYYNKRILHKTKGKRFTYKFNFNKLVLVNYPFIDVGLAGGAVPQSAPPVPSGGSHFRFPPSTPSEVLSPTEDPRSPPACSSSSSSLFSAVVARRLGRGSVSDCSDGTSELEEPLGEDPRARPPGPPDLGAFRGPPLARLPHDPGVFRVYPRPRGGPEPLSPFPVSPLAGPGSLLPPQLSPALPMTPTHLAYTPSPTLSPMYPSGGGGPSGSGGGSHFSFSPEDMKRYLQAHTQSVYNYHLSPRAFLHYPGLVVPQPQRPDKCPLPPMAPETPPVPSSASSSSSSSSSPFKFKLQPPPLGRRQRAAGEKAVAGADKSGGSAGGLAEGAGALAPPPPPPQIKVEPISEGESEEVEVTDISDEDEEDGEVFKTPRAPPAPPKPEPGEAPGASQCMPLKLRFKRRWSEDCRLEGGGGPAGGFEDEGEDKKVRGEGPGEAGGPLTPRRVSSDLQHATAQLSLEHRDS
Conditions: protein: recombinant; tags: N-terminal GST; dsDNA, one strand shown. In outline: as §1

In the next assay the target is T7, ETV3L (Homo sapiens, UniProt Q6ZN32 1-361).
T7 sequence: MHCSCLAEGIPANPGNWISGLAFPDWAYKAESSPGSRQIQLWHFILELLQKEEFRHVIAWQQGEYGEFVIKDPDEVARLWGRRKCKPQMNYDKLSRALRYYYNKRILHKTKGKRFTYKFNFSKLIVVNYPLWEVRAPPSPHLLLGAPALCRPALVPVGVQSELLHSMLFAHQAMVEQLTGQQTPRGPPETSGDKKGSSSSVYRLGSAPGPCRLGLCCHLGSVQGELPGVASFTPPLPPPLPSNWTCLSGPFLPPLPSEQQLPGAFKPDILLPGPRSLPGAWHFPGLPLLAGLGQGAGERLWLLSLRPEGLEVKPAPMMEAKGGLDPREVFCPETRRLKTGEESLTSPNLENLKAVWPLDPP
As to conditions: protein: recombinant; tags: N-terminal GST; dsDNA, one strand shown. In outline: as §1

The target in another assay is T8, ETS2 (Homo sapiens, UniProt P15036 1-469).
T8 sequence: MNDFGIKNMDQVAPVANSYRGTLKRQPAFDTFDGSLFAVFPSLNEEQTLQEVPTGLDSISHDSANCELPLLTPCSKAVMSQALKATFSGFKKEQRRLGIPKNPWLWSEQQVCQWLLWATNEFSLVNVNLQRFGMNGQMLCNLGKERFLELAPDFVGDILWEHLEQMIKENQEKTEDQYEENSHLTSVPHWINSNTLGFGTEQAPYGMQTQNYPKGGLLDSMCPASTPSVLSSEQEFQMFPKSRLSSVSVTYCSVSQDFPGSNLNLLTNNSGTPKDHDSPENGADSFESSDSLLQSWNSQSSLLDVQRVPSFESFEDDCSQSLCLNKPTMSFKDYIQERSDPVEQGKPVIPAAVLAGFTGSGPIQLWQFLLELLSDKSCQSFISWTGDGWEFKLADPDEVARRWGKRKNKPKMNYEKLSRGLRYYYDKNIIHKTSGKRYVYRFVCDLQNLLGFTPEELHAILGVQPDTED
Conditions: protein: recombinant; tags: N-terminal GST; dsDNA, one strand shown. In a few lines: as §1

The target of the next assay is T9, SPDEF (Homo sapiens, UniProt O95238 1-335).
T9 sequence: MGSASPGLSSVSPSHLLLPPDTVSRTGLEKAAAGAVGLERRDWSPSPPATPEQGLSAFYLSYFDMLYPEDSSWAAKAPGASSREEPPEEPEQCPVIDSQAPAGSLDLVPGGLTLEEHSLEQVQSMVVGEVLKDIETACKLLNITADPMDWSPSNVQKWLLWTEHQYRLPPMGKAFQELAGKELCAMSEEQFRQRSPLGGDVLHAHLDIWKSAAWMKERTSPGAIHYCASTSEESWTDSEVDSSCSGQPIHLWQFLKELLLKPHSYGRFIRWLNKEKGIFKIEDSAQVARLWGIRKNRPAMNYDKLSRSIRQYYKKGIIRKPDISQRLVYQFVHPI
As to conditions: protein: recombinant; tags: N-terminal GST; dsDNA, one strand shown. In a few lines: as §1

Another assay addresses T10, ETV7 (Homo sapiens, UniProt Q9Y603 1-341).
T10 sequence: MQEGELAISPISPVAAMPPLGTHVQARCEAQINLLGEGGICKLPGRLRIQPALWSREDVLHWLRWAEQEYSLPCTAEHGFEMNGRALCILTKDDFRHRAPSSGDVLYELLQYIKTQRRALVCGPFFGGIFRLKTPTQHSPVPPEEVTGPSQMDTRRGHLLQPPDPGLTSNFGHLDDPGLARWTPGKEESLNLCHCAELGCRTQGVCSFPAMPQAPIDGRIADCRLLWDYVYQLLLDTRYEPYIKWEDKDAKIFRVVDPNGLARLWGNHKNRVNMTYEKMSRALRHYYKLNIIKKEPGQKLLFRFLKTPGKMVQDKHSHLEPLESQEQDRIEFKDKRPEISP
As to conditions: protein: recombinant; tags: N-terminal GST; dsDNA, one strand shown. In outline:
as §1

The target in a further assay is T11, ELF5 (Homo sapiens, UniProt Q9UKW6-2 1-255).
T11 sequence: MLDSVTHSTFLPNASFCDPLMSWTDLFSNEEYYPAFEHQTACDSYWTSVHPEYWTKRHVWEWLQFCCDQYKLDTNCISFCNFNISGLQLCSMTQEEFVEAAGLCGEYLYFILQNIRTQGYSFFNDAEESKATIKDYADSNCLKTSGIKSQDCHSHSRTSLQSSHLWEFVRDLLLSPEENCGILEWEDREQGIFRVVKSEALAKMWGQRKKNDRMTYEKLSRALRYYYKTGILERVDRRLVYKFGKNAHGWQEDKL
As to conditions: protein: recombinant; tags: N-terminal GST; dsDNA, one strand shown. In a few lines:
as §1

The target of a further assay is T12, ETV3 (Homo sapiens, UniProt P41162-2 1-143).
T12 sequence: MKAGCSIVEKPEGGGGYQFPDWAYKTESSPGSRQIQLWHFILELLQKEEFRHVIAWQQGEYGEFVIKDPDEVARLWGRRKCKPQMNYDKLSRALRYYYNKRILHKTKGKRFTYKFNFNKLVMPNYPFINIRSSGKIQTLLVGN
Conditions: protein: recombinant; tags: N-terminal GST; dsDNA, one strand shown. In outline: as §1

The next assay has as its target ETV6 (Homo sapiens, UniProt P41212 1-452). Conditions: protein: recombinant; tags: N-terminal GST; dsDNA, one strand shown. In a few lines:
as §1

Chain of ETV6 (P41212 whole entry): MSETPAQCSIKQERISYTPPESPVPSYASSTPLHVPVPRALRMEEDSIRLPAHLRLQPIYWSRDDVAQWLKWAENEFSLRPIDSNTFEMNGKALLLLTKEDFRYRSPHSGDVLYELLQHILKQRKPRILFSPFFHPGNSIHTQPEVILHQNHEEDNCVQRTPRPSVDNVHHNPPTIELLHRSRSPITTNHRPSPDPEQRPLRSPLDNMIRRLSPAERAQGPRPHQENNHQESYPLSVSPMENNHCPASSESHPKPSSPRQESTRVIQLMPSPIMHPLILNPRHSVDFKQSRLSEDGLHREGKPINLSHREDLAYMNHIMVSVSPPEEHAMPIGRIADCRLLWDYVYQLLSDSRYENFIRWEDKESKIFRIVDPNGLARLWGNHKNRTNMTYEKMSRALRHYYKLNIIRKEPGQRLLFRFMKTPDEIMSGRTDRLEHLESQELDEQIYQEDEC
Chain of ELF4 (Q99607 whole entry): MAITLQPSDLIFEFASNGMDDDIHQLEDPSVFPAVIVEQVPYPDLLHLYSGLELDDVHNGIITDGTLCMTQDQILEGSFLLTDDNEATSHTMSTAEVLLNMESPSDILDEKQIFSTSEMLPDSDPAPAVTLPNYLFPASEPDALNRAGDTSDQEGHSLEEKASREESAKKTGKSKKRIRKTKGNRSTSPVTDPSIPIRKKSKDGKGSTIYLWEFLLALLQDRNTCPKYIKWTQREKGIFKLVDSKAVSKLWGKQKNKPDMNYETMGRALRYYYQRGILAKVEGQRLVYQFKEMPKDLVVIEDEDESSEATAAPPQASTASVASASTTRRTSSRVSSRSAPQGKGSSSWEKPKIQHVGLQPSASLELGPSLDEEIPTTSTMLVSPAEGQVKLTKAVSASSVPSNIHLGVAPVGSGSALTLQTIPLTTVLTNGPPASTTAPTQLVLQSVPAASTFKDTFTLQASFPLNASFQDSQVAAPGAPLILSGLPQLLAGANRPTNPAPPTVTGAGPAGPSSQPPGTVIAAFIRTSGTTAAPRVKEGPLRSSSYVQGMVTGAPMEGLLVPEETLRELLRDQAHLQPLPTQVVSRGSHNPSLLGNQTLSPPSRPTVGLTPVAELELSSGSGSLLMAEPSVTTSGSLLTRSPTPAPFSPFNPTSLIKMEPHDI
Chain of ETV1 (P50549 whole entry): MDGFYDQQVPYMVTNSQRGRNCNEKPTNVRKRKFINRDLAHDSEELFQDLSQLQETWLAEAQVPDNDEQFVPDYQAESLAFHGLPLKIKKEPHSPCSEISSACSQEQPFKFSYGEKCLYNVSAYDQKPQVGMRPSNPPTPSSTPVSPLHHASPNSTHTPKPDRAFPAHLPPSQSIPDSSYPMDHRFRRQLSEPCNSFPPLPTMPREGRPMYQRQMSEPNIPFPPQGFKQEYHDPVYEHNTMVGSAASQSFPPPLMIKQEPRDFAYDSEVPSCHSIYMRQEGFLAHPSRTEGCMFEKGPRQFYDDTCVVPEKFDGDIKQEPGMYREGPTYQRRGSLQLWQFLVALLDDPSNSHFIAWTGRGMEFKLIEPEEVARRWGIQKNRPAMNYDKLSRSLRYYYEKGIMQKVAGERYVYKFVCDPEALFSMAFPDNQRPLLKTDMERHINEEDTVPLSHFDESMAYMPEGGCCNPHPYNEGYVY
Chain of CRX (O43186 whole entry): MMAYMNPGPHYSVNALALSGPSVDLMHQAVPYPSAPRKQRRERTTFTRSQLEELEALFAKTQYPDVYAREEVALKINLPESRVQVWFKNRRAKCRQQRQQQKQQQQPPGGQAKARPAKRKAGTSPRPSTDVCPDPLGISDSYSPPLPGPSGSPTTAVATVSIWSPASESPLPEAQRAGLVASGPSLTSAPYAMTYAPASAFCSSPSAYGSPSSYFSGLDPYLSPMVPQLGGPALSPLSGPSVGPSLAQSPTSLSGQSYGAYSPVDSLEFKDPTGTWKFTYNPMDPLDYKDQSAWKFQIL
Chain of ETV5 (P41161 whole entry): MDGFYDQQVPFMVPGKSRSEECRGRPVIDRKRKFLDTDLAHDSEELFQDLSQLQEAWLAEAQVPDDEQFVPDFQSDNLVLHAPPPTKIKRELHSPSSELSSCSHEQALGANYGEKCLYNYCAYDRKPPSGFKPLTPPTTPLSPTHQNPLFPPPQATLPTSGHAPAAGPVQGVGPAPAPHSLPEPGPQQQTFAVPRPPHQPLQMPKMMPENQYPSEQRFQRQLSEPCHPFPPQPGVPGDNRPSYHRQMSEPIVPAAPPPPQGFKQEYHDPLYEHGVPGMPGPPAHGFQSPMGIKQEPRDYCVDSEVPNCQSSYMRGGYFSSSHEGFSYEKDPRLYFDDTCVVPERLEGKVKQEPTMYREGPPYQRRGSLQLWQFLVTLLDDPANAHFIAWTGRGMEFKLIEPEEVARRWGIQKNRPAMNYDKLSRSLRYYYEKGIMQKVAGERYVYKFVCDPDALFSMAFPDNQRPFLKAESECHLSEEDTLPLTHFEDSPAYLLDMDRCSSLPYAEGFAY

For CCTGTT, the binding signal with FEV was 1.67 fold enrichment (6-mer frequency, TF over GST control); with ETV5 it was 1.79 fold enrichment (6-mer frequency, TF over GST control); with HSF1, 1.2 fold enrichment (6-mer frequency, TF over GST control); with SPIC, 1.91 fold enrichment (6-mer frequency, TF over GST control); with ELF4, 1.72 fold enrichment (6-mer frequency, TF over GST control); with ELK4, 1.55 fold enrichment (6-mer frequency, TF over GST control). The binding signal with ETV2 is 1.62 fold enrichment (6-mer frequency, TF over GST control); with ELF3, 1.62 fold enrichment (6-mer frequency, TF over GST control); in the assay with CRX it was 1.21 fold enrichment (6-mer frequency, TF over GST control); in the assay with ETV1, 1.69 fold enrichment (6-mer frequency, TF over GST control); in the assay with ERF, 1.66 fold enrichment (6-mer frequency, TF over GST control); with ETV3L it was 1.79 fold enrichment (6-mer frequency, TF over GST control). Also, the binding signal in the assay with ETS2 was 1.8 fold enrichment (6-mer frequency, TF over GST control); with SPDEF, 2.09 fold enrichment (6-mer frequency, TF over GST control); in the assay with ETV7 it was 1.63 fold enrichment (6-mer frequency, TF over GST control); in the assay with ELF5, 2.1 fold enrichment (6-mer frequency, TF over GST control); in the assay with ETV3 it was 1.9 fold enrichment (6-mer frequency, TF over GST control); in the assay with ETV6, 1.73 fold enrichment (6-mer frequency, TF over GST control).
